Source: PubChem BioAssay (NCI)
The panel holds about 83,000 compounds, 20% with a hit somewhere; the sample as a whole holds those more often.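 48-hour exposure, single concentration, 96-well plates; percent growth endpoint where 0 means no net growth. Active: below 10.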 Active and inactive are the calls of the source.

Each compound was assayed on NCI-H23 lung (assay: NCI-60 one-dose screen, 48 h (100 = growth as untreated, 0 = no growth, -100 = all killed)). Details: 10 µM unless noted.

Compound | growth
Cc1ncc(-c2ccnc(Nc3ccc(S(C)(=O)=O)cc3)n2)n1C(C)C | -33.8% (active)
C/C=C/C=N/NC(=S)Nc1ccccc1 | 90.7% (inactive)
Cc1nn(-c2ccccc2)c2c1N=c1s/c(=C\c3cn(-c4ccccc4)nc3-c3ccc(Cl)cc3)c(=O)n1C(C)N2 (stereo not given) | 79.4% (inactive)
COc1cc2c(cc1OCCCN1Cc3ccc(OCCCCC(=O)N4CCC(CCN5CCCC5)CC4)cc3C1)N=C(N)C21CCCC1 | 84.5% (inactive)

The compounds below were run on NCI-H226 lung in the same assay as above. Details: 10 µM unless noted.

Compound | growth
COc1cccc2cc(-c3nc(C4CCC(C(=O)O)CC4)n4ncnc(N)c34)[nH]c12 (stereo not given) | 7.69% (active)
CNC(=O)c1cc(Oc2ccc3nc(NC(=O)Nc4ccc(Cl)c(C(F)(F)F)c4)sc3c2)ccn1 | 20.6% (inactive)
C[C@@H](Oc1cc(-n2cnc3ccc(CN4CCN(C)CC4)cc32)sc1C(N)=O)c1ccccc1C(F)(F)F | 69.3% (inactive)
Oc1ccc(C(c2ccc(O)cc2)C(Cl)(Cl)Cl)cc1 | 104% (inactive)
C[C@H](NC(=O)c1c(N)nn2cccnc12)c1cc2cccc(C#Cc3cnn(C)c3)c2c(=O)n1-c1ccccc1 | 70.3% (inactive)
COc1cc(CCc2cc(NC(=O)c3ccc(N4C[C@@H](C)N[C@@H](C)C4)cc3)n[nH]2)cc(OC)c1 | 46.1% (inactive)
CNC(=O)CN1CCC(Oc2cc3c(Nc4cccc(Cl)c4F)ncnc3cc2OC)CC1 | 76.7% (inactive)
Cc1oc2c(C(=O)N/N=C\c3ccc(O)cc3O)c[nH]c2c1C | 28.8% (inactive)
CCCCCc1ccc(C)cc1OC(=O)CCl | 104% (inactive)
COc1cc2ncnc(Oc3cccc(NC(=O)Nc4cc(C(C)(C)C(F)(F)F)on4)c3)c2cc1OC | 23.9% (inactive)
COc1cc(Nc2ncc3c(n2)-c2ccc(Cl)cc2C(c2c(F)cccc2OC)=NC3)ccc1C(=O)O | 63.2% (inactive)
CC[C@H](Nc1ncnc2nc[nH]c12)c1nc2cccc(F)c2c(=O)n1-c1ccccc1 | 93.3% (inactive)
CN1CCN(CCOc2cc(OC3CCOCC3)c3c(Nc4c(Cl)ccc5c4OCO5)ncnc3c2)CC1 | 100% (inactive)
Nc1nc(Nc2ccccc2)c(C=Nc2ccccc2)c(=O)[nH]1 | 86.5% (inactive)
CNC(=O)c1cc(Oc2cccc3nc(Nc4ccc(Oc5ccccc5)cc4)ccc23)ccn1 | 66% (inactive)
CN1CC[C@@H](c2c(O)cc(O)c3c(=O)cc(-c4ccccc4Cl)oc23)[C@@H]1CO | 7.7% (active)

Compound | growth
Cc1[nH]n(C(N)=S)c(=O)c1N=Nc1ccc(S(=O)(=O)Nc2ccncn2)cc1 | 93.4% (inactive)
COCCN1CCN(Cc2ccc(-c3n[nH]c4c3C(=O)c3c(NC(=O)NN5CCOCC5)cccc3-4)cc2)CC1 | 6.04% (active)
CN(c1ncccc1CNc1nc(Nc2ccc3c(c2)CC(=O)N3)ncc1C(F)(F)F)S(C)(=O)=O | 8.79% (active)
COc1cc(N2CCC(N3CCN(C)CC3)CC2)ccc1Nc1ncnc(Nc2ccccc2S(=O)(=O)C(C)C)n1 | 109% (inactive)
O=C(COc1ccc(/C=C2\Cc3ccc(Cl)cc3C2=O)cc1)Nc1nccs1 | 98.4% (inactive)
O=C(c1ccc(/C=C/c2n[nH]c3ccccc23)cc1)N1CCNCC1 | 3.94% (active)
O=C(O)C1(Cc2cccc(Nc3nccs3)n2)CCC(Oc2cccc(Cl)c2F)CC1 (stereo not given) | 82.8% (inactive)
Cc1cc(O)cc(-c2c(-c3ccnc(-c4cccnc4)c3)cnn2C)c1 | 69.5% (inactive)
Cc1c(CN2CCN(C(=O)[C@H](C)O)CC2)sc2c(N3CCOCC3)nc(-c3cnc(N)nc3)nc12 | -4.64% (active)
CN1CCN(c2ccc(C(=O)Nc3n[nH]c4ccc(Cc5cc(F)cc(F)c5)cc34)c(NC3CCOCC3)c2)CC1 | -5.76% (active)
C#Cc1cccc(Nc2ncnc3cc(OCCOC)c(OCCOC)cc23)c1 | 75.4% (inactive)
COc1ccc(Nc2ncccc2NC(=O)c2cn(Cc3cccc(Oc4ccccc4)c3)nn2)cc1 | 93.8% (inactive)
O=C1NC(=O)[C@@H](c2cn3c4c(cccc24)CCC3)[C@@H]1c1c[nH]c2ccccc12 | 57% (inactive)
Cc1cc(-c2cc(O)ccc2Cl)cc2nnc(Nc3ccc(OCCN4CCCC4)cc3)nc12 | -51.7% (active)
C=CCN(/C=C1/C(=O)O[C@H](COC)[C@@]2(C)C1=C(O)C(=O)C1=C2[C@H](OC(C)=O)C[C@]2(C)C(=O)CC[C@@H]12)CC=C | 24% (inactive)
